In this experiment the test system is VDR:RXRa (NR concentration 270 nM, RXRa partner concentration 90 nM). Kind of experiment: PBM binding z-score (relative to random genomic background probes); higher = stronger binding; sequences stand for … in GC…GCGATTGACAGCGTAGAATGAAGG
How it is done:
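Protein-binding microarray (Agilent 4x180K custom design, double-stranded 60-nt probes: 5' GC cap, 34-nt variable region, 24-nt constant primer region; full probe sequence given). Purified or IVT nuclear receptor:RXRα heterodimers (3:1 NR:RXRα, mostly 270:90 nM) or homodimers were incubated for 1 h in PBS with 2% milk and no ligand, then detected with Alexa488 antibodies. Fluorescence from o1-orientation probes (~5 replicates averaged) was converted to z-scores against 500 random hg19 background probes. Variable regions are seed direct-repeat (DR0–DR5) sites, all their single-nucleotide variants and half-site ablations.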
CAAACTAGGTCAGAGGTCAAAGTCGAGCCAACCA yielded a PBM binding z-score of 6.04.

TCATATAGGTAATACAGGTGAAACTCGGCATCTA displayed a PBM binding z-score of 1.37.

On to ATACCAAGGTGATCGTAAGGTCGTTGATACTAAC, for which the PBM binding z-score is 2.74.

Sequence TCATATATGTAAACAGGTGAAAGTCCGTAAGTTA yielded a PBM binding z-score of 1.31.

CCTACTCGGCCAAGGTCATTGATCAGTCAAAGCA yielded a PBM binding z-score of 3.51.

As for ACAATGAGGTTATACGTAGATCAGGGAAGAAAGT, the PBM binding z-score was determined as 1.5.

In turn, AATACAGGGTCATCCTAGGCCAGAGTACGCACAG displayed a PBM binding z-score of 5.38.

On to ACTAGCAGGACAAGGGTCACTCAAGATTAGTCCG, for which the PBM binding z-score was 3.05.

On to TTACTAAGGTGAAAGGTCGTTGATGCACGCCTTG, for which the PBM binding z-score is 3.59.

With CCTACTGGGCCATTCAGCGGTCATTGATCATATG, the PBM binding z-score was -0.109.

The sequence GCTATTAGTTGAAAGGGCAACCGCATGATTCTCG had a PBM binding z-score of 0.504.

TCATATAGGTAAAGGTGATAGTCGAACGATATGA yielded a PBM binding z-score of 0.559.

Sequence CCTTACGGGTAAAGGTTATAGCACGGGTGGTACG came in with a PBM binding z-score of 0.723.

GCGACTGGGGCAAAGCAGGTCACCATAAGGTTGG: the PBM binding z-score came to 2.52.

ATCTCAAGGTAACAAGTTCAGTGAAAGAGAGGAC: the PBM binding z-score was 2.8.

Regarding ATCTCTTGGTAAAGATAGTTCAGTGAATGCAAAT, the PBM binding z-score amounted to 0.811.

As to AGTAGCAGGCCAAGTTTGGGTCACTCAAACAAAG, the PBM binding z-score was 0.609.

As for CAAACTAGGTCAAACGTCAAAGTCGAGCCAACCA, the PBM binding z-score turned out to be 2.41.

In the case of CAAACTAGGTCATGAGGTCAAAGTCCGCTTCCCG, the PBM binding z-score is 6.08.

In turn, CCTAGCAGCCCAGGGTCACTCAAGCATTTCGCTT showed a PBM binding z-score of 2.44.

In turn, AGAATGAGGTTAAGATCATGGAAACAGAATACAT displayed a PBM binding z-score of 1.28.

On to CCTACTGGGCCATCAGGGCATTGATATCAACGTT, for which the PBM binding z-score is -0.589.

Sequence CCTACTGGGCCATCCAGAGGTCATTGATCATATG registered a PBM binding z-score of 4.12.

In turn, GTACCAAGGTGAATCGGTCGTTGATGAGTAGGCG registered a PBM binding z-score of -0.122.

TCTAGCAGGCCAGAGGGTCACTCGAGAGGTACGG came in with a PBM binding z-score of 1.39.

On to CGTCCAAGGTCAGAGAGGTCAGTGAATGCCGAGT, for which the PBM binding z-score is 7.26.

CGTCCAAGGACAGAGAGGTCAGTGAATGCCGAGT: the PBM binding z-score was determined as 3.03.

With TCTAGCAGGCCAGAGGGTCACTCTAGAGGTACGG, the PBM binding z-score was determined as 0.978.

The sequence CCTAGCTGGTCAGGAGGTCACACACCGGATATGA came in with a PBM binding z-score of 3.73.

In turn, GCGACTGGGGCAAAGCAGGTTACCCTAAGGTTGG registered a PBM binding z-score of 0.0152.

As to AGAACGAGGTTAAGATCAGGGAAACAGAATACAT, the PBM binding z-score worked out at 1.36.

Sequence CCTAGCAGGACAGGGTCACTCAAGCATTTCGCTT returned a PBM binding z-score of 2.9.

In the case of TGAATGATGTTATAAGATCAGGGAACGTTGCAAA, the PBM binding z-score is -0.175.

The sequence TCATATAGGTAAAAGGGGAAAGTCGGTGTGGTAA showed a PBM binding z-score of 0.861.

GGAACGAGGGCAAAGTTGATAGTATCTGTCGACG came in with a PBM binding z-score of 1.21.

The sequence CCTGCTTGGTCATGGTCAGCTAATCTACAGTATG registered a PBM binding z-score of -0.22.

For the sequence TCATATAGGTAAATCCTAGGTGAAAGTCCGATCT, the PBM binding z-score came to 0.7.

AGACCGAGGGCACGCTGAGTTGATAGCAGAGTAG had a PBM binding z-score of 2.21.

Take ATCGAAAGGTCGACGAGGTGAGCATACACCGTTT: the PBM binding z-score turned out to be 5.07.

The sequence GCATATAGGTCATACAAGGTGAAAGTCCGATTGT displayed a PBM binding z-score of 4.55.

Values taken from the supplement of paper PMC6555819.
